Shn3 inh set2 = reduces Shn3 3'UTR luciferase signal in osteoblasts. Clone20 osteoblast Shn3 3'UTR firefly luciferase, 24 h. AID 588674. hit rate 0.52% among 360,000. inhibition, % at 12.5 µM;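 active means mean inhibition of at least 75% with every replicate also reaching 75%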
HIF-2a block = blocks HIF-2a reporter activity. 786-0 RCC cells HIF-2a reporter, luciferase luminescence, overnight. hit rate 0.72% among 360,000. inhibition, % at 18.8 µM. AID 624352;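 active means inhibition of the luminescence signal of 40% or more relative to plate controls, in a single-dose primary screen at 18.75 µM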
CF NFkB inh = blocks PAF-induced NF-kB reporter in cystic fibrosis cells | hit rate 0.86% among 360,000 | AID 588850 | KKLEB NF-kB-GFP reporter, GFP fluorescence overnight | inhibition, % at 5 µM;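 active means at least 50% inhibition at 5 µM, scaled per plate between neutral and stimulator controls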;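 further: PAF is a Pseudomonas aeruginosa culture filtrate used as stimulus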
MITF TRPM1 inh = inhibitors of MITF-driven TRPM1 promoter in melanoma cells; SK-MEL-5 TRPM1 promoter luciferase, 24 h; inhibition, % at 12.5 µM; hit rate 0.83% among 330,000; AID 488899;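 active means mean inhibition across replicates of 60% or more, whatever share of single replicates reaches that level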
KKLEB cytotox = CF airway cell cytotoxicity counter-screen | activity change (cytotoxicity), % at 5 µM | KKLEB CF airway cells viability, ATPlite luminescence, overnight; active compounds read low; cells stimulated with P. aeruginosa culture filtrate | AID 602141 | hit rate 0.36% among 360,000;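 active means corrected activity change at or below -50% at 5 µM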
Peg3 promoter = Peg3 promoter activity inhibition; HeLa PEG-Prom luciferase reporter, luminescence, overnight; inhibition, % at 20 µM; hit rate 1.7% among 360,000;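 active means inhibition of at least 50% at 20 µM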
A number is an active result; 0 = inactive; ? = inconclusive; - = no result shown. Shown are actives, neighbours in structure and some others; about 2.8% of the full set was active somewhere.

SMILES	Shn3 inh set2	HIF-2a block	CF NFkB inh	MITF TRPM1 inh	KKLEB cytotox	Peg3 promoter
CCc1ccc2oc(C(=O)NCC(c3ccc(OC)cc3)N3CCCCC3)c(C)c2c1 (stereo not drawn)	0	0	0	0	0	0
CCOC(=O)c1nc(NNC(=O)c2ccc([N+](=O)[O-])cc2)sc1C	0	0	0	0	0	68
O=C(Nc1ccc(-c2nc3ccccc3[nH]2)cc1)c1cccc(N2C(=O)CCC2=O)c1	0	0	0	0	0	0
COc1ccc(-c2cnc3c(NC=O)cc(-c4cc(OC)c(OC)c(OC)c4)cn23)cc1OC	0	0	0	-	0	64.8
CN1CCN(C(c2ccc(Br)cc2)c2cc(Cl)c3cccnc3c2O)CC1 (stereo not drawn)	?	50	0	0	0	0
CCN(C(=O)C1CCCN1S(=O)(=O)c1ccc2c(c1)n(C)c(=O)c(=O)n2C)c1ccccc1 (stereo not drawn)	0	0	0	0	0	0
O=C(Nc1nc(-c2ccccc2)cs1)c1ccc(N2CCOCC2)c([N+](=O)[O-])c1	0	0	0	80	0	67
CNc1c2cccc(C)c2nc2c(C(=O)NCCN(C)C)cccc12	97	62	95	100	0	108
CC(=O)c1ccc(-c2cccc(-c3nc4ccccn4c3NC3CCCCC3)c2)cc1	0	0	0	0	0	62
CC1CC(C)(C)Nc2ccc(N=O)cc21 (stereo not drawn)	93	0	71	61	0	84
Cc1nc2ccc(F)cc2cc1C(=O)NCC1CCCO1 (stereo not drawn)	0	0	0	0	-89	0
CC(C)C[C@@H](CN1CCC[C@@H]1CN1C(=S)NC[C@@H]1Cc1ccc(O)cc1)N1C[C@H](Cc2ccc(O)cc2)N(CC2CCCCCC2)C1=S	0	0	0	-	0	80
Cc1cc(C)c(O)c(-c2cc(C(=O)Nc3ccc(S(=O)(=O)N4CCOCC4)cc3)[nH]n2)c1	91	0	0	0	0	59
Oc1ccc(C[C@H]2CNC(=S)N2CC2CCCN2C[C@H](Cc2ccccc2)N2C[C@H](Cc3ccc(O)cc3)N(CC3CCCCC3)C2=S)cc1 (stereo partly drawn)	0	0	0	-	0	97
CC(C)N(C(=O)N1CCN(c2ccnc3cc(Cl)ccc23)CC1)C(C)C	0	0	0	0	0	54.3
OC[C@@H]1[C@@H](c2ccc(Cl)cc2)C(c2ccccc2)=NN1c1ccccc1	0	0	0	0	0	0
CCCOCc1ccc(O)c2ncccc12	0	0	0	69	0	0
CCOC(=O)C1CCN(C(=O)c2ccc(C)o2)CC1	0	0	0	0	0	0
CCOC(=O)C1CCCN(S(=O)(=O)c2ccc(S(=O)(=O)N3CCCC3)cc2)C1 (stereo not drawn)	88	0	0	0	0	0
O=C(Nc1ccc(N2CCCCC2)cc1)c1ccc([N+](=O)[O-])o1	0	0	96	0	0	106
COc1c(C)cccc1C(=O)NCc1ccc2c(c1)OCO2	0	0	0	0	0	0
Clc1ccccc1N/N=C/c1ccc2c(c1)OCO2	0	0	0	0	0	0
CCN(CC)CCCN(C(=O)c1ccco1)c1nc(-c2ccc(Cl)cc2)cs1	0	0	0	0	0	64
CC1CC2(CCCC2)Nc2ccc(F)cc21 (stereo not drawn)	0	0	0	0	0	0
CN(Cc1ccc(OC(F)F)cc1)C(=O)c1cccc(S(=O)(=O)N2CCN(Cc3ccccc3)CC2)c1	89.4	0	0	0	0	0
SMILES	Shn3 inh set2	HIF-2a block	CF NFkB inh	MITF TRPM1 inh	KKLEB cytotox	Peg3 promoter
C=CCN(C(=O)CSc1nc2c(sc3ccccc32)c(=O)n1CCN(CC)CC)c1ccccc1	0	0	0	0	0	63.6
COc1ccccc1C(=O)Nc1c(C(=O)N(CCN(C)C)Cc2ccco2)oc2ccccc12	0	0	0	0	0	92
C[C@H](CO)N1C[C@H](C)[C@@H](CN(C)C(=O)Nc2ccc(C(F)(F)F)cc2)Oc2c(NC(=O)Nc3ccc4c(c3)OCO4)cccc2C1=O	0	0	0	0	0	0
O=S(=O)(NCc1ccco1)c1ccc(Cl)nc1	0	0	0	0	0	0
O=C1CN(C(=O)COC(=O)CCc2ccccc2O)c2ccccc2N1	0	0	0	0	0	0
FC(F)(F)c1ccccc1NC(=S)N/N=C1\CC2CC=CC12 (stereo not drawn)	0	0	0	0	0	0
NC(c1csc(Nc2cc(Oc3ccccc3)ncn2)n1)C1CCCCC1 (stereo not drawn)	0	0	0	-	0	99
OCc1ccc(O)c2ncccc12	0	0	0	?	0	0
CC1=NN(c2ccc(C(=O)O)cc2)C(=O)/C1=C/c1ccc(-c2ccccc2F)o1	0	0	0	0	0	0
NC(=O)C1CCN(C(=O)Nc2csc3ccccc23)CC1	0	0	0	-	0	0
O=C1C=CC(=O)N1Cc1ccccc1	0	0	76	0	0	104
Cc1ccccc1C(=O)c1cccn1CC(=O)N1CCCCC1	0	0	0	0	0	0
Cn1c(=O)[nH]c(=O)c2c1nc(N1CCOCC1)n2CCCSc1ncccn1	0	0	0	0	0	0
COc1ccc(CNCCS(=O)(=O)NCc2ccc(OC)cc2)cc1	0	0	0	0	0	0
O=C(CCCCCNc1nc(=S)[nH]c2ccccc12)NCCc1c[nH]c2ccccc12	0	0	0	0	0	51
O=C(NNC(=O)C12CC3CC(CC(C3)C1)C2)c1cnccn1	0	0	0	0	0	0
Cc1ccc(N(C)S(=O)(=O)c2cccc(C(=O)NC3CC(C)(C)NC(C)(C)C3)c2)cc1	0	0	0	0	0	0
Cc1onc(-c2ccccc2)c1C(=O)Nc1nnc(CC(C)(C)C)s1	0	0	0	0	0	0
CC(C)C(=O)NC(c1ccco1)c1ccc2cccnc2c1O (stereo not drawn)	0	0	0	76	0	53
CCC(=O)Nc1ccc(C(=O)OCc2ccccc2)cc1	0	0	0	0	0	0
COc1ccc(/C=C2\SC(=S)N(CCC(=O)N3CCCCC3CCO)C2=O)cc1 (stereo not drawn)	0	58	0	0	0	0
Cc1ccc(NC(=O)c2ccc([N+](=O)[O-])o2)cc1C	0	0	82	0	-63	97
CCC(=O)NC(c1cccs1)c1ccc2cccnc2c1O (stereo not drawn)	0	0	0	76	0	0
COc1cc(CNCc2ccccc2)cc(Cl)c1OC	0	0	0	0	0	0
CN(C)c1ccc(Cc2cc3c(O)ccc(O)c3cc(Cc3ccc(N(C)C)cc3)c2=O)cc1	0	48.4	0	0	0	0
CC[C@@H](C)[C@H](NC(=O)Cc1c(C)c2cc3c(C)c(C)oc3c(C)c2oc1=O)C(=O)O	0	0	0	0	0	0
O=C(CO)c1c[nH]c2ccccc12	0	0	0	-	0	107
CCN1CCN(C(=O)C(C)Sc2nc3nc(C)cc(C)n3n2)CC1 (stereo not drawn)	0	0	0	0	0	0

Source: PubChem
